One assay has as its target Sialic acid-binding Ig-like lectin 9 (Homo sapiens) (UniProt Q9Y336). Nature of the assay: Hs-Siglec9 ALPHAscreen SOP 20170721. Also on record: scale not given: direction of the effect not stated beside the values. The note with it: 10 µM.
Sequence of Sialic acid-binding Ig-like lectin 9 (Homo sapiens) (Q9Y336 whole entry): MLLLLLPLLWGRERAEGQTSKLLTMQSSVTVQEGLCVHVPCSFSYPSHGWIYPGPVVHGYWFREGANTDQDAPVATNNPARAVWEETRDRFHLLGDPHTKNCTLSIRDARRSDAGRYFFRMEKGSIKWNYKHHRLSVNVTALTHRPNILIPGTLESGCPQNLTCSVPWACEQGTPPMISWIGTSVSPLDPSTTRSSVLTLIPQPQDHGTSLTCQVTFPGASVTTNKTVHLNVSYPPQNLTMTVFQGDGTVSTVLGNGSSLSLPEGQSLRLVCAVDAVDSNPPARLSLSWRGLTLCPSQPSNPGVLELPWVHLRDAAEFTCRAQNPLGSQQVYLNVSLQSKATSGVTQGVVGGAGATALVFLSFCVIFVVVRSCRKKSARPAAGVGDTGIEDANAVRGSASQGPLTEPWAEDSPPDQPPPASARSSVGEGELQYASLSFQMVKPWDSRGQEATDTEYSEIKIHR
Regarding `CCCc1n[nH]cc1C(=O)N1CCC(c2nccn2CCOC)CC1`, the Percent Effect was 21.9%.

For `Cc1cc(C)n2cc(CN3CCCC3Cn3nc(C)nc3C)nc2n1` (stereo not given), the Percent Effect was found to be 2.66%.

On to `CN(C)S(=O)(=O)N1CCCC(c2cccc(Cc3ccccc3)n2)C1` (stereo not given), for which the Percent Effect was -7.39%.

On to `CC(C)NC(=O)CC1COC2(CCN(Cc3cccs3)CC2)C1` (stereo not given), for which the Percent Effect is -2.18%.

Regarding `CCc1nc(C2CCCN2C(=O)c2c[nH]c(C)n2)no1` (stereo not given), the Percent Effect turned out to be 18.3%.

For the compound `Cc1cc(NC(=O)NCC2CCOC2)no1` (stereo not given), the Percent Effect came out at 0.0318%.

As to `CC(C)(O)CN1CCN(C(=O)c2cccnc2O)CC1`, the Percent Effect turned out to be 5.77%.

With `CC1(C)OCC(CNC(=O)c2cnn(-c3ccc(Cl)cc3)c2N)O1` (stereo not given), the Percent Effect is -9.2%.

Consider `O=c1c2ccccc2nc2n1C(CSc1ccc(Cl)cc1Cl)CN2` (stereo not given), for which the Percent Effect is -1.05%.

In the case of `Cc1ccc(CN2CCCn3c(nc(CN4CCCC4)cc3=O)C2)s1`, the Percent Effect was -1.12%.

Consider `CC(C(=O)N1CCCC1)N1CCC(c2nccn2Cc2cscn2)CC1` (stereo not given), for which the Percent Effect worked out at 12.9%.

As for `Cn1ccc(C(=O)NCc2cccc(NC(=O)C3CCC3)c2)cc1=O`, the Percent Effect came to 5.5%.

`c1cc(-c2nc(CN3CCn4c(nnc4C4CC4)C3)cs2)cs1`: the Percent Effect is -7.08%.

`Cc1ccc(-c2nc(CN3CCCC(Cn4cncn4)C3)no2)cc1` (stereo not given): the Percent Effect turned out to be 0.0125%.

For `c1cc(-c2noc(CN3CCn4c(nnc4C4CC4)C3)n2)co1`, the Percent Effect turned out to be 1.91%.

Consider `Cn1cnc2c1CCN(Cc1cccc(C(N)=O)c1)C2`, for which the Percent Effect was found to be 3.32%.

For the compound `CCn1ccnc1CN(C)CC1CCCN1c1cccnn1` (stereo not given), the Percent Effect was -5.89%.

Consider `CNc1cc(C2CCCN2C(=O)c2ccc3oc(=O)n(C)c3c2)ccn1` (stereo not given), for which the Percent Effect turned out to be 1.42%.

As to `Cc1cccc(N2CCN(C(=O)Nc3cnn(CC(N)=O)c3)CC2)c1`, the Percent Effect was -9.92%.

Consider `CC(C)c1cc(N2CCC(N)CC2)n2nccc2n1`, for which the Percent Effect was 8.57%.

Another assay relates to Trypanosoma cruzi. Nature of the assay: Trypanosoma cruzi phosphomannomutase and mannose-1-phosphate guanylyltransferase assay. It counts as functional. Also on record: scale not given: direction of the effect not stated beside the values. The note with it: 10 µM.
With `O=C1COC2(CCN(C(=O)c3ccco3)CC2)CN1Cc1ccccn1`, the Percent Effect was determined as 0%.

As to `Cc1ccn(-c2cccc(C(=O)N3CCCC(n4ccnc4C)C3)c2)n1` (stereo not given), the Percent Effect is -9.7%.

Consider `Cc1ccoc1-c1nnc(CN2CCn3c(nnc3C3CC3)C2)o1`, for which the Percent Effect came out at 0.201%.

As for `CC(=O)N1CCCC1c1csc(Nc2cnccn2)n1` (stereo not given), the Percent Effect is -5.33%.

As for `Fc1ccc(-c2nnc(CN3CCn4c(nnc4C4CC4)C3)o2)cc1`, the Percent Effect is -3.81%.

With `CC(C)c1cc(NC(=O)CN2CCNC(=O)C2)on1`, the Percent Effect is -0.933%.

For `CN(C)c1ccc(NC(=O)NCc2ccccn2)cn1`, the Percent Effect is -3.92%.

With `CNc1snc(C)c1C(=O)N1CCCC(n2nc(C)cc2C)C1` (stereo not given), the Percent Effect was 6.02%.

On to `COc1ccc(CN2CCC[C@@H]3CN(C(=O)c4ccco4)C[C@@H]32)cc1`, for which the Percent Effect is -3.6%.

For `O=C(c1cc(Cl)c2c(c1)OCCO2)N1CCCC(n2cncn2)C1` (stereo not given), the Percent Effect was determined as 0.402%.

As for `CCC(=O)N1CCC(O)(c2ncc(OC)nc2OC)CC1`, the Percent Effect was -3.55%.

As for `CCCn1ncc2c(C(=O)Nc3n[nH]c(SC)n3)cc(C3CC3)nc21`, the Percent Effect was -0.395%.

Regarding `Cc1nc(CN(C)C2CCN(CCCOc3ccccc3)C2)no1` (stereo not given), the Percent Effect turned out to be 2.42%.

For `CCOc1ncccc1NC(=O)NC1CCCN(c2ncccn2)C1` (stereo not given), the Percent Effect amounted to 4.66%.

With `COC(=O)NCc1cc2n(n1)CCCN(C(C)=O)C2`, the Percent Effect is -3.98%.

For the compound `Fc1ccc(CN2CCC(c3n[nH]c4ncccc34)CC2)cc1F`, the Percent Effect was -6.11%.

`c1ccc(-c2nc(CN3CCc4c(ncn4C4CC4)C3)cs2)cc1`: the Percent Effect is -0.933%.

Take `Cc1ccc(C(=O)N2CCCC3(CCCC(=O)N3C)C2)cc1F` (stereo not given): the Percent Effect is -1.5%.

For the compound `Cc1nn(C)c(N(C)C)c1CNC(C)c1cccc(OC(C)C)c1` (stereo not given), the Percent Effect was -0.746%.

`c1csc(-c2nc(CN3CCn4c(nnc4C4CC4)C3)co2)c1`: the Percent Effect was -3.41%.

Turning to `CCCc1n[nH]cc1C(=O)N1CCC(c2nccn2CCOC)CC1`, the Percent Effect was found to be 8.44%.

`Cc1cc(C)n2cc(CN3CCCC3Cn3nc(C)nc3C)nc2n1` (stereo not given): the Percent Effect is 3.41%.

Consider `CN(C)S(=O)(=O)N1CCCC(c2cccc(Cc3ccccc3)n2)C1` (stereo not given), for which the Percent Effect was -6.31%.

`CC(C)NC(=O)CC1COC2(CCN(Cc3cccs3)CC2)C1` (stereo not given): the Percent Effect was -3.19%.

As to `CCc1nc(C2CCCN2C(=O)c2c[nH]c(C)n2)no1` (stereo not given), the Percent Effect was found to be 3.41%.

For the compound `Cc1cc(NC(=O)NCC2CCOC2)no1` (stereo not given), the Percent Effect is -6.63%.

Turning to `CC(C)(O)CN1CCN(C(=O)c2cccnc2O)CC1`, the Percent Effect turned out to be 7.98%.

Consider `CC1(C)OCC(CNC(=O)c2cnn(-c3ccc(Cl)cc3)c2N)O1` (stereo not given), for which the Percent Effect was -2.76%.

`O=c1c2ccccc2nc2n1C(CSc1ccc(Cl)cc1Cl)CN2` (stereo not given): the Percent Effect is -1.31%.

Consider `Cc1ccc(CN2CCCn3c(nc(CN4CCCC4)cc3=O)C2)s1`, for which the Percent Effect is -2.82%.

For the compound `CC(C(=O)N1CCCC1)N1CCC(c2nccn2Cc2cscn2)CC1` (stereo not given), the Percent Effect is -3.4%.

Take `Cn1ccc(C(=O)NCc2cccc(NC(=O)C3CCC3)c2)cc1=O`: the Percent Effect was determined as 4.48%.

In the case of `c1cc(-c2nc(CN3CCn4c(nnc4C4CC4)C3)cs2)cs1`, the Percent Effect is 3.47%.

As to `Cc1ccc(-c2nc(CN3CCCC(Cn4cncn4)C3)no2)cc1` (stereo not given), the Percent Effect is -0.373%.

As for `c1cc(-c2noc(CN3CCn4c(nnc4C4CC4)C3)n2)co1`, the Percent Effect was found to be 4.04%.

For the compound `Cn1cnc2c1CCN(Cc1cccc(C(N)=O)c1)C2`, the Percent Effect is 0.657%.

Take `CCn1ccnc1CN(C)CC1CCCN1c1cccnn1` (stereo not given): the Percent Effect was determined as 0%.

`CNc1cc(C2CCCN2C(=O)c2ccc3oc(=O)n(C)c3c2)ccn1` (stereo not given): the Percent Effect is -3.94%.

`Cc1cccc(N2CCN(C(=O)Nc3cnn(CC(N)=O)c3)CC2)c1`: the Percent Effect was found to be 5.73%.

For `CC(C)c1cc(N2CCC(N)CC2)n2nccc2n1`, the Percent Effect is 11%.

The values above are taken from ChEMBL document CHEMBL3988442, “University of Dundee, Small-Polar-MMV Screening Library” (2021).
